Assay outcomes: PubChem, Center for Chemical Genomics, University of Michigan
CDC25B CDK2 inh: primary biochemical HTRF screen for blockers of M-phase inducer phosphatase 2 binding to CDK2/cyclin A; HTRF CDC25B-CDK2/CyclinA binding, anti-His/anti-Flag; hits give high values; z-score (test concentration not listed); P30305+P24941; 94,000 tested, 0.72% active; in the data active = z-score above about 3.2
HIV TAR-Tat: TAR RNA-Tat peptide displacers, HIV-1, primary screen, biochemical, FRET, FAM/TAMRA-labeled Tat | 100,000 tested, 0.6% active | HIV-1 TAR RNA, Tat peptide displacement FRET; hits give high values | z-score (concentration not given with the values); active = z-score of 3 or more in at least 2 runs
Each line names hits and unclear results; the compound was inactive in the other large screens. Most compounds without a hit are left out; they make up all but 0.93% or so of the library.

Cc1cc(=O)nc2c3ccccc3n(C(C)C(=O)NC(C)c3ccccc3)n12 (stereo unspecified)	none
CC1(C(=O)NC2CCCCC2)Cn2c(cc3occc32)C(=O)N1C1CCCCC1 (stereo unspecified)	none (no result: CDC25B CDK2 inh)
COc1ccc2cc(C(=O)Nc3ccc(F)cc3)sc(=O)c2c1OC	none
CCn1cnc2cc(NCc3cccc(Br)c3)ccc21	CDC25B CDK2 inh 13.4
CCOc1ccc(Nc2ncnc3sc(C(=O)O)c(C)c23)cc1	HIV TAR-Tat 4.7 (no result: CDC25B CDK2 inh)
CC1CCC(NC(=O)C2(C)Cn3c(cc4occc43)C(=O)N2CCN2CCOCC2)CC1 (stereo unspecified)	none (no result: CDC25B CDK2 inh)
COc1cc(C(=O)Nc2ccccc2SCCC#N)cc(OC)c1OC	none (no result: HIV TAR-Tat)
Cc1c(Cl)cccc1N1CSC2=C(C#N)C(c3cccs3)CC(=O)N2C1 (stereo unspecified)	CDC25B CDK2 inh 7.9
CN1CCc2c(sc(N)c2C#N)C1	none (no result: CDC25B CDK2 inh)
Cc1cc(=O)cc(C)n1-c1ccc(C(=O)O)cc1	none
CCCCCCCCCCCCCCCCCCN=CC1=C(O)CC(C)(C)CC1=O	none (no result: HIV TAR-Tat)
CC(C)c1ccc(C2CC(=O)N3CN(Cc4ccco4)CSC3=C2C#N)cc1 (stereo unspecified)	none
CCOc1ccc(-c2csc(-c3nc(-c4cccs4)cs3)n2)cc1	none (no result: CDC25B CDK2 inh)
Cc1ccc2nc(-n3nc(C)c4c3NC(=O)CC4c3ccccc3)sc2c1 (stereo unspecified)	none (no result: CDC25B CDK2 inh)
Nc1cccc(C2NC(=O)CS2)c1 (stereo unspecified)	CDC25B CDK2 inh 10
Cc1ccc(-c2nc3c4c(C)c(C)n(Cc5cccnc5)c4ncn3n2)cc1	none
Cc1ccc(N(Cc2cc(=O)n3c(C)cccc3n2)C2=NC3CS(=O)(=O)CC3S2)cc1Cl (stereo unspecified)	none
O=C(CCCc1nc(-c2ccccn2)no1)Nc1ccccc1F	none
COc1ccc(Nc2ncnc3sc(C(=O)O)c(C)c23)cc1OC	HIV TAR-Tat 35 (no result: CDC25B CDK2 inh)
Cc1ccc(C)c(NCc2c(CO)cnc(C)c2O)c1	none (no result: CDC25B CDK2 inh)
O=C1C(=O)N(CC(O)CN2C(=O)C(=O)c3ccccc32)c2ccccc21	HIV TAR-Tat 15
C=C(C)CC(NC(C)c1ccccc1)c1ccco1 (stereo unspecified)	none
Cc1ccc2scc(N3CCN(CCc4ccccc4)CC3)c(=O)c2c1	none (no result: CDC25B CDK2 inh)
O=c1cc(CSc2nc3ccccc3s2)[nH]c2[nH]n(-c3ccccc3)c(=O)c12	HIV TAR-Tat 6.2
CCOC(=O)C1CCN(c2nnc(-n3c(C)ccc3C)s2)CC1	none
COc1ccc(C2CC(=O)N3CN(CCCc4ccccc4)CSC3=C2C#N)cc1OC (stereo unspecified)	CDC25B CDK2 inh 5.85
CN(C)c1ccc(CNc2n[nH]c(-c3ccco3)n2)cc1	CDC25B CDK2 inh 15
COc1cc2c(NC3CCN(C(C)C)CC3)nc(C3CCCCC3)nc2cc1OCCCN1CCCC1	none (no result: CDC25B CDK2 inh)
O=C(NCC1CCN(C2CCCC2)C1)Nc1cccc2c1CCCC2 (stereo unspecified)	none
Cn1c2c(c(=O)[nH]c1=O)C(c1ccccc1)C1=C(N2)c2ccccc2C1=O (stereo unspecified)	none
NC1(C(=O)O)CCCCC1	none (no result: HIV TAR-Tat)
C[C@](N)(Cc1ccc(O)c(O)c1)C(=O)O	HIV TAR-Tat 26
O=C(CSc1nc2c(c(=O)n1CCc1ccccc1)SCC2)N1CCCC1	none (no result: CDC25B CDK2 inh)
COc1ccc(C(=O)c2c(N)c(-c3nc(-c4ccccc4)cs3)c3ccccn23)cc1	none
O=C(Nc1ccc2c(c1)nc1n2CCN(C2CCCCC2)C1)NC1CCCCC1	none
N#Cc1c(NC(=O)C2CC(=O)OC23CCCCC3)sc2c1CCCCC2 (stereo unspecified)	none
COCCNC(=S)Nc1ccc2nc3c4ccccc4c4ccccc4c3nc2c1	CDC25B CDK2 inh 11 (no result: HIV TAR-Tat)
CC(C)(C)c1ccc(N/C=C(\C#N)C(=O)c2ccsc2)cc1	CDC25B CDK2 inh 13.4 (no result: HIV TAR-Tat)
O=C1NC(c2cccc(O)c2)c2c1n[nH]c2-c1ccco1 (stereo unspecified)	none
O=C(Nc1sc2c(c1C(=O)NCc1ccco1)CCC2)c1csnn1	HIV TAR-Tat 9.26
CN(C)CCCNc1cc(N2CCN(C3CCCCC3)CC2)c2noc3c2c1C(=O)c1ccccc1-3	HIV TAR-Tat 8.69
COCCNc1cc(N2CCN(c3ccccn3)CC2)c2noc3c2c1C(=O)c1ccccc1-3	none
COc1ccccc1C1NC(=O)c2c(sc3c2CCN(C)C3)N1 (stereo unspecified)	CDC25B CDK2 inh 4.5
ON(Cc1ccccc1)Cc1ccccc1	none (no result: HIV TAR-Tat)
COc1ccccc1C1=NS(=O)(=O)c2cc(S(=O)(=O)N3CCCCC3)ccc2N1	none (no result: CDC25B CDK2 inh)
O=C(CCCn1c(=O)c2cccn2c2cccnc21)N1CCc2ccccc2C1	none (no result: CDC25B CDK2 inh)
COc1cc2c(NC3CCN(C)CC3)nc(N3CCCN(C)CC3)nc2cc1OCCCN(C)C	HIV TAR-Tat 12.4 (no result: CDC25B CDK2 inh)
Cc1nc(-c2cccs2)c(CC(=O)N2CCCC2)s1	none
Cc1ccc(/C=C/c2nn3c(-c4ccco4)nnc3s2)cc1C	HIV TAR-Tat 17
CCOc1ccc(-c2cccc(NS(=O)(=O)c3c(C)noc3C)c2)nn1	none (no result: CDC25B CDK2 inh)
CN1C(C(=O)NCc2ccc(F)cc2)=CC(c2ccc(F)cc2)=NS1(=O)=O	none
COc1ccc([C@@H]2CC(=O)c3c(O)cc(O)cc3O2)cc1O	none (no result: CDC25B CDK2 inh)
COc1ccc(CNc2ccc3c(c2)ncn3C)cc1OC	none
Cn1c(=O)c2cc(C(=O)NC3CCCC3)sc2c2ccccc21	CDC25B CDK2 inh 3
Cc1nn(S(=O)(=O)c2cccs2)c(C)c1S(=O)(=O)N1CCCC(C)C1 (stereo unspecified)	none (no result: CDC25B CDK2 inh)
N#Cc1nc(/C=C/c2cccs2)oc1N1CCC(Cc2ccccc2)CC1	none
Cc1ccc(SCc2cc(=O)n3ccsc3n2)cc1	none
COc1cccc(C2C(C#N)=C3N=C(N)c4ccccc4N3C3=C2C(=O)CCC3)c1 (stereo unspecified)	none
Cc1c(Cl)ccc2c(=O)c(C(=O)O)c[nH]c12	none
N#CC1=C2SCN(C3CCCCC3)CN2C(=O)CC1c1ccc(Br)cc1 (stereo unspecified)	none
CC(C)c1cc(C(=O)N2CCC(c3nc4ccccc4o3)CC2)nn1C1CCS(=O)(=O)C1 (stereo unspecified)	none
COC(=O)c1ccc(OC)c(CN2N=NC3C(=O)N(c4ccc(C)c(C)c4)C(=O)C32)c1 (stereo unspecified)	none
Cc1cc(=O)n(Cc2ccc3nonc3c2)c2c1c(C)nn2C	none (no result: CDC25B CDK2 inh)
CCOC(=O)N1CCc2c(sc3c2C(=O)NC(c2cccc(Br)c2)N3)C1 (stereo unspecified)	CDC25B CDK2 inh 6.4
CCN(Cc1ccccc1)c1ncnc2c1cnn2-c1cccc(Cl)c1	none (no result: CDC25B CDK2 inh)
CCOC(=O)N1CCc2c(sc3c2C(=O)NC(c2ccccc2)N3)C1 (stereo unspecified)	none
CN(C)c1ccc(CNS(=O)(=O)c2cn(C)cn2)cc1	none (no result: CDC25B CDK2 inh)
CCOC(=O)c1[nH]c(C)c(C(=O)Nc2nnc(SCC)s2)c1C	none
Cc1cc(C)c2c(=O)cc(CN(C)Cc3ccc(F)cc3)[nH]c2c1	none (no result: CDC25B CDK2 inh)
C=CCSCC=C	HIV TAR-Tat 15 (no result: CDC25B CDK2 inh)
CC1=C(c2ccccc2)S(=O)(=O)NC1=NCCCN1CCN(C2CCCCC2)CC1	none
CCCN1CCN(c2cc(NCCO)c3c4c(onc24)-c2ccccc2C3=O)CC1	none
